An excerpt weighted towards active compounds, which were near 27% of everything screened.
CYP2C19 act: activators of human cytochrome P450 2C19; recombinant CYP2C19, luciferin-H EGE luminescence; hits give high values; 0 = fully inhibited enzyme, 1 = untreated enzyme; activation factor at 5 µM; 96,000 tested, under 10 active; AID 1025;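 active = activation factor of at least 2 at 5 µM in the primary screen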;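 also: 0 = wells with 2.5 mM tranylcypromine and 1 = vehicle-only wells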
Target sequence (P33261 whole entry, looked up): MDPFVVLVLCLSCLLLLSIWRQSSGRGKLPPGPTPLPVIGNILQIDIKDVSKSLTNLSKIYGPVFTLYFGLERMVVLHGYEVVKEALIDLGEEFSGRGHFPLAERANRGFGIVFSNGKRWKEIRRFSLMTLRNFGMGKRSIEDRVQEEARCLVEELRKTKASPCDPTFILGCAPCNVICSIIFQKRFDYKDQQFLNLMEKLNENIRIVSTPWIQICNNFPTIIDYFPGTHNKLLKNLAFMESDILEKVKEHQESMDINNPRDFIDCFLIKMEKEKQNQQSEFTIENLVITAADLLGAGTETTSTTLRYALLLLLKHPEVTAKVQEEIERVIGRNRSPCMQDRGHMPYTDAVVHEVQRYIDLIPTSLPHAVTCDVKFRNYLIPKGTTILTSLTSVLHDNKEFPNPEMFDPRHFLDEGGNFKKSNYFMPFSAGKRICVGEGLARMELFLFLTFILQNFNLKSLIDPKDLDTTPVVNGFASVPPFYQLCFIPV
sEH activator: activators of human soluble epoxide hydrolase. activation, % at 2 µM. P34913. AID 717. purified human sEH enzymatic activity, activator screen. 0.04% of 91,000 active; in the data active = activation above about 37%
sEH inhibitor: blocks human soluble epoxide hydrolase activity | P34913 | recombinant human sEH enzymatic activity assay | inhibition, % at 2 µM | 0.34% of 91,000 active | AID 707; in the data active = inhibition above about 80%
CYP2C9 inh: inhibitors of human CYP2C9 | 20% of 96,000 active | AID 777 | CYP2C9 Supersomes, luciferin-H conversion, luminescence | inhibition, % at 5 µM;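 active = blocking of liver enzyme CYP2C9 beyond about 50% at 5 µM, limit read from the data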
CYP2C9 act: increases human cytochrome P450 2C9 activity | recombinant CYP2C9, luciferin-H conversion, luminescence; hits give high values; factor 1 = untreated enzyme, 0 = blocked | P11712 | 1.4% of 96,000 active | activation factor at 5 µM;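 active = activation factor of 2 or more for CYP2C9 at a 5 µM dose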;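 also: 0 = sulfaphenazole-blocked wells and 1 = vehicle-only wells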
CYP2C19 inhib: blocks human cytochrome P450 2C19; CYP2C19 Supersomes, luciferin-H EGE luminescence, 30 min; 21% of 96,000 active; P33261; inhibition, % at 5 µM;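 active = CYP2C19 inhibition above a set limit at 5 µM in the primary screen, cut at about 50% in these data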;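 also: plate controls were negative control wells for no effect and 2.5 mM tranylcypromine positive control for full effect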
The depositor's hits bear a star; / = no result given.

SMILES | CYP2C19 act | sEH activator | sEH inhibitor | CYP2C9 inh | CYP2C9 act | CYP2C19 inhib
Cc1cc2nc(SCCN3CCCC3)[nH]c2cc1C | 0.9 | / | / | -2 | 1 | 8
Cn1cccc1C(=O)NC(=O)COC(=O)c1ccc(O)cc1 | 1 | -6 | 4 | -313 | 4.1* | 4
CCN1C(=O)NC2=C(C(=O)c3ccccc32)C1c1ccccc1F (stereo not given) | 0.8 | 6 | -6 | 22 | 0.8 | 16
CC1(C)CC(=O)C2=C(C1)N(c1ccc(F)cc1)C(=O)CC2c1ccccc1 (stereo not given) | 0.2 | 15 | -20 | 28 | 0.7 | 76*
c1ccc(Cc2nnc3sc(-c4ccccn4)nn23)cc1 | 0.1 | 4 | 0 | 63* | 0.4 | 92*
Cc1nc(-c2cccc(NS(=O)(=O)c3ccc4ccccc4c3)c2)cs1 | 0.7 | -5 | 5 | -59 | 1.6 | 32
COCCCNC(=O)c1ccc(Cn2c(=O)c3ccccc3n(Cc3cc(C)ccc3C)c2=O)cc1 | 0.3 | -18 | 19 | 82* | 0.2 | 75*
COc1ccc(-c2nnc(SCC(=O)NCc3cccs3)n2C(C)C)cc1 | 0.3 | -14 | 13 | 54* | 0.5 | 66*
Cc1cc(C)c(C#N)c(SCC(=O)OC2CCCCC2)n1 | 0.3 | / | / | 60* | 0.4 | 66*
CCOc1ccc(NC(=O)c2ccco2)cc1 | 0.8 | 10 | -10 | 5 | 0.9 | 22
C=CCn1c(N)c(C(=O)OC(C)CC)c2nc3ccccc3nc21 (stereo not given) | 0.4 | 3 | -5 | 83* | 0.2 | 56*
Cc1cc(C)cc(N(CC(=O)NC2CCCCC2)C(=O)CCC(=O)Nc2cc(C)ccn2)c1 | 0.5 | / | / | 46 | 0.5 | 46
O=C1C(=O)N(Cc2cccnc2)C(c2ccccn2)/C1=C(/O)c1ccccc1 (stereo not given) | 1 | 11 | -11 | 76* | 0.2 | 5
COc1ccccc1CNS(=O)(=O)c1ccc2c(c1)oc(=O)n2C | 0 | 13 | -8 | -188 | 2.9* | 98*
O=C(NCc1ccc(Cl)cc1)c1ccc(Cn2cc(C(F)(F)F)ccc2=O)cc1 | 0.9 | -20 | 23 | 47 | 0.5 | 10
CCOC(=O)CSc1nnc([C@@H](NC(=O)OC(C)(C)C)C(C)C)o1 | 0.9 | 7 | -7 | 2 | 1 | 6
Cc1cc(-n2nc(C)cc2C)nc(NS(=O)(=O)c2ccccc2Cl)n1 | 1 | 8 | -5 | 52* | 0.5 | 0
Cc1ccc(S(=O)(=O)N2CCC(C(=O)NCCCOC(C)C)CC2)cc1 | 1 | 10 | -11 | -25 | 1.3 | 0
C/C(N)=C(/C#N)C(=O)CSc1nnc(COc2ccccc2Cl)o1 | 0.5 | -9 | 8 | 18 | 0.8 | 48
COc1ccc(OC)c2c1sc(=NC(=O)C(C)C)n2C | 0.3 | / | / | 71* | 0.3 | 71*
O=C(Nc1ccc(N2CCCC2)cc1)c1ccc(Br)o1 | 0.4 | -14 | 14 | 10 | 0.9 | 61*
CCOC(=S)N/C(=N\S(=O)(=O)c1ccc(C)cc1)c1ccccc1 | 0.5 | 9 | -9 | 91* | 0.1 | 46
O=C(CN(C(=O)CNC(=O)c1cccs1)c1ccc2c(c1)OCCO2)NC1CCCC1 | 0.8 | -6 | 6 | 91* | 0.1 | 25
CN(C)c1ccc(N=c2sc3ccccc3n2C)cc1 | 0 | -1 | 4 | 77* | 0.2 | 98*
C=CCNC(=O)COC(=O)c1cc(S(=O)(=O)N2CCOCC2)ccc1N1CCCCC1 | 1 | -4 | 5 | 4 | 1 | -3
SMILES | CYP2C19 act | sEH activator | sEH inhibitor | CYP2C9 inh | CYP2C9 act | CYP2C19 inhib
CC(CNC(=O)CC(C)(C)C)NC(=O)CC(C)(C)C (stereo not given) | / | -1 | -3 | / | / | /
CSCC[C@H](Nc1ncnc2sc(C)c(C)c12)C(=O)O | 1.1 | 28 | -30 | 83* | 0.2 | -7
CCN(CCNC(=O)CS(=O)(=O)Cc1nc(-c2cccc(OC)c2)oc1C)c1ccccc1 | 0.2 | -15 | 15 | 87* | 0.1 | 78*
Cn1ncc(C#N)c1NC(=O)C1CC(c2ccc(Cl)cc2)=NO1 (stereo not given) | 0.3 | 3 | 1 | 31 | 0.7 | 72*
CC(=O)N1CCc2cc(S(=O)(=O)NCCC(=O)Nc3ccc4c(c3)OCCO4)ccc21 | 1 | / | / | 37 | 0.6 | 2
O=C(C1CCCCC1)N1CCCn2c1nc1ccccc12 | 0.8 | 6 | -5 | -20 | 1.2 | 20
CCOC(=O)COc1ccc(S(=O)(=O)NCCC2=CCCCC2)cc1 | 0.8 | 2 | -3 | 9 | 0.9 | 25
Cc1cccc(CN2CCCC(C(=O)N3CCc4ccccc4C3)C2)c1 (stereo not given) | 0.4 | 10 | -8 | 14 | 0.9 | 64*
COc1ccc(-c2nn(-c3ccccc3)cc2C(=O)NCCCn2ccnc2)cc1 | 0 | 11 | -12 | 98* | 0 | 96*
COC(=O)c1onc(-c2ccccc2)c1C(=O)OC | 0.3 | -1 | 3 | 18 | 0.8 | 72*
COc1ccc(C(=O)Nc2ccc(S(=O)(=O)N3CCOCC3)cc2)cc1OC | 1.1 | -8 | 9 | 11 | 0.9 | -6
O=S(=O)(NCCc1csc(-c2ccc(C(F)(F)F)cc2)n1)c1ccc2c(c1)OCCO2 | 0.6 | 1 | -3 | -21 | 1.2 | 38
CCN(CC)CCNC(=O)Cn1c(-c2ccccn2)nc2ccccc21 | 1.1 | 0 | 5 | -6 | 1.1 | -12
Cc1cc(Nc2nc3ccccc3nc2Cl)n(-c2ccccc2C)n1 | 0.1 | -7 | 11 | 49 | 0.5 | 89*
NC(=O)C1(N2CCCCC2)CCN(C(=O)c2cccs2)CC1 | 0.7 | 3 | -4 | 9 | 0.9 | 29
CCOc1cc(S(=O)(=O)NC2CCCC2)ccc1Cl | 0.6 | -4 | 4 | -31 | 1.3 | 38
Cn1c(SCCOc2cccc(Cl)c2)nnc1-c1ccncc1 | 0.1 | / | / | 21 | 0.8 | 92*
CC(C)(C)OC(=O)N1CCC(c2cc(=O)n3[nH]c(-c4ccc(Cl)cc4)cc3n2)CC1 | 1.1 | 5 | -6 | -20 | 1.2 | -9
O=S(=O)(Nc1cccnc1)c1ccc(Cl)cc1 | 0.2 | -4 | 4 | 85* | 0.2 | 85*
Cc1cc(C(=O)COC(=O)CCc2nc3ccccc3s2)c(C)n1C | 0.9 | 13 | -12 | -86 | 1.9 | 15
CCCCOc1ccc(-c2nnn(C(C)C(=O)OCC)n2)cc1 (stereo not given) | 0.5 | 12 | -12 | 68* | 0.3 | 49
